Test results published in PubChem BioAssay AID449762 (Southern Research Specialized Biocontainment Screening …, 2010).
In all, about 330,000 compounds went through this assay and about 1,900 (0.58%) were called active. Another 4% or so got no clear call; they are omitted. Cut-off read from the data, not from the text of the source: inconclusive = inhibition above about 70% without an active follow-up result; inactive = below that. Not all results are given here. Entries with a potency or affinity are not part of this list.

Assay: M. tuberculosis growth inhibition, HTS (AID 449762);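 note: bacterial growth assessed after seven days of incubation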
Conditions: M. tuberculosis H37Rv growth inhibition, 7H9 media; at 25 µM; hits give high values

Row | SMILES | inhibition
1 | CCn1cc(/C=N\NC(=O)c2c[nH]c3ccccc23)c(C)n1 | 4.35% (inactive)
2 | COc1cccc2c(=S)c(CCC(C)=O)c(C)[nH]c12 | -1.19% (inactive)
3 | O=C(c1ccccc1)N1N=C(c2ccc(F)cc2)CC1(O)C(F)(F)F (configuration not stated) | 14.8% (inactive)
4 | O=C(c1ccccc1)N1N=C(c2ccccc2)CC1(O)C(F)(F)F (configuration not stated) | 17.4% (inactive)
5 | COc1ccccc1C1CCN(Cc2ccc(Cl)c(Cl)c2)CC1 | 6.04% (inactive)
6 | COc1ccccc1C1CCN(Cc2ccccc2)CC1 | -7.77% (inactive)
7 | CCCn1c(=S)[nH]c2cc(C(=O)NCC3CCCO3)ccc2c1=O (configuration not stated) | -7.34% (inactive)
8 | COc1ccc(C=Nc2cccc3c(=O)[nH][nH]c(=O)c23)c2ccccc12 | -1.04% (inactive)
9 | Cc1ccc(/C=N/NC(=O)C(=O)N/N=C/c2ccc(C)o2)o1 | -4.38% (inactive)
10 | Cc1ccc(C)c(/C=N/NC(=S)NC(C)C)c1 | -0.52% (inactive)
11 | COC(=O)N/N=C/c1cc(Br)ccc1O | -4.56% (inactive)
12 | CC(C)NC(=S)N/N=C/c1ccc(C(C)(C)C)cc1 | 3.03% (inactive)
13 | COC(=O)c1nonc1NCn1nnc2ccccc21 | -13.7% (inactive)
14 | Cc1ccccc1-n1c(-c2ccoc2)nc2ccccc2c1=O | 13.6% (inactive)
15 | O=C(CCN1CCN(c2ccccc2F)CC1)Nc1ccc(F)cc1 | -1.83% (inactive)
16 | S=c1[nH]nc(C2CCCCC2)n1/N=C/C=C/c1ccccc1 | 0.75% (inactive)
17 | Cc1cc(C(=O)OCC(=O)N2CCc3ccccc32)c(C)o1 | 0.97% (inactive)
18 | CC(C)(C)c1ccc(OCCC(=O)OCC(=O)NC2CC2)cc1 | -4.78% (inactive)
19 | Cc1ccc(OCCC(=O)OCC(=O)NC(=O)NC2CCCC2)cc1 | 6.88% (inactive)
20 | Cc1cc(=O)oc2c(C)c(OC(C)C(=O)NCC(O)c3ccccc3)ccc12 (configuration not stated) | 0.93% (inactive)
21 | C[C@H](CO)N1C[C@H](C)[C@@H](CN(C)S(=O)(=O)c2ccc(F)cc2)Oc2c(NC(=O)NC3CCCCC3)cccc2C1=O | 6.78% (inactive)
22 | CCOC(=O)C1CCCN(C2CCN(Cc3nc(-c4ccccc4)no3)CC2)C1 (configuration not stated) | -1.09% (inactive)
23 | Cc1c(Nc2cc(=O)oc3ccccc23)c(=O)n(-c2ccccc2)n1C | -1.53% (inactive)
24 | CCCc1ccc(S(=O)(=O)NCCc2ccncc2)cc1 | 2.76% (inactive)
25 | CCCCc1ccc(S(=O)(=O)NCCc2ccncc2)cc1 | 21.7% (inactive)

Row | SMILES | inhibition
26 | CCC(C(=O)Nc1cccc(S(=O)(=O)N(C)c2ccccc2)c1)c1ccccc1 (configuration not stated) | -1.21% (inactive)
27 | COc1cccc(Nc2c([N+](=O)[O-])cncc2[N+](=O)[O-])c1 | 65.1% (inactive)
28 | O=C(O)c1cccc(Nc2ccc([N+](=O)[O-])c3nonc23)c1 | 2.67% (inactive)
29 | O=C(COC(=O)CSc1ccc(F)cc1)NCc1ccco1 | -1.1% (inactive)
30 | O=C(O)c1cccc(S(=O)(=O)Nc2cccc3ccccc23)c1 | 20.9% (inactive)
31 | NC(N)=NN=C1c2ccccc2-c2ccccc21 | 6.09% (inactive)
32 | CCN(CC)CCOc1ccc2c(c1)C(=NO)c1cc(OCCN(CC)CC)ccc1-2 | 9.59% (inactive)
33 | O=C(Cc1cccc(NC(=O)C2CCN(C(=O)C3CCCC3)CC2)c1)Nc1cccc(C(=O)N2CCCC2)c1 | -2.63% (inactive)
34 | CC(=O)Nc1ccc(NS(=O)(=O)c2ccc(-c3cnc(C4CC4)o3)cc2)cc1 | -1.71% (inactive)
35 | COc1ccc(Cl)cc1S(=O)(=O)N(C)CC(=O)N1CCCC1 | 7.61% (inactive)
36 | Cc1ccc(C)c(NC(=O)COc2coc(CN3CCc4ccccc43)cc2=O)c1 | 47.8% (inactive)
37 | CCOC(=O)c1ccc(NC(=O)COc2coc(CN3CCc4ccccc43)cc2=O)cc1 | 34.3% (inactive)
38 | COc1ccc(OC)c(NC(=O)Cn2cc(C#N)c3ccccc32)c1 | -1.64% (inactive)
39 | Cc1ccc(S(=O)(=O)NC(=O)COc2ccccc2C)c(C)c1 | 0.6% (inactive)
40 | O=C(CCC1CCCCC1)NC1=NCCS1 | -6.25% (inactive)
41 | c1ccc(N/N=C2\CCCc3ccccc32)nc1 | 9.09% (inactive)
42 | Cc1cc(NC2CCCCC2)nc2ccccc12 | 10% (inactive)
43 | O=C(NNC(=O)C1CCN(C(=O)Nc2ccccc2)CC1)c1ccc([N+](=O)[O-])cc1 | -0.74% (inactive)
44 | COc1cc(NC(=O)NNC(=O)c2cc3occc3n2C)cc(OC)c1OC | -1.55% (inactive)
45 | O=C(Nc1ccc(OC(F)F)cc1)c1ncc(Cl)c(Cl)c1Cl | 3.27% (inactive)
46 | Cc1ccc(CS(=O)(=O)c2ncc(Cl)c(C(=O)Nc3ccc(OC(F)F)cc3)n2)cc1 | 1.02% (inactive)
47 | CCCCN(C(=O)c1c(CC)noc1C)c1c(N)n(CCCC)c(=O)[nH]c1=O | -5.14% (inactive)
48 | COc1cccc(CNC(=O)c2nnn(CC(=O)Nc3ccc4c(c3)OCO4)c2N)c1 | -1.11% (inactive)
49 | CCOC(=O)c1ccc(Oc2nc(OC)nc(N(C)C)n2)cc1 | 4.44% (inactive)
50 | CCOC(=O)c1ccc(Oc2nc(N(C)C)nc(N(C)C)n2)cc1 | 17% (inactive)

Row | SMILES | inhibition
51 | CCc1nnc(N/N=C/c2ccccc2F)n1N | 31.3% (inactive)
52 | CCc1nnc(N/N=C/c2cc(Br)c(O)cc2O)n1N | 0.32% (inactive)
53 | CCN(CCn1cccn1)Cc1nc(-c2ccc(C(=O)OC)cc2)no1 | 24% (inactive)
54 | COC(=O)c1ccc(-c2noc(CN(Cc3ccncc3)CC3CCCO3)n2)cc1 (configuration not stated) | 41.2% (inactive)
55 | O=C(CSc1nnnn1C1CCCC1)N1CCOCC1 | -0.48% (inactive)
56 | COc1ccc(NC(=O)CCN2CCN(S(=O)(=O)c3cc(Cl)ccc3Cl)CC2)cc1 | -9.19% (inactive)
57 | Fc1ccccc1Oc1nc(-c2ccncc2)nc2ccccc12 | 4.31% (inactive)
58 | O=C(N/N=C/c1c(O)n(Cc2ccccc2)c(=O)[nH]c1=O)c1ccccc1O | 14.7% (inactive)
59 | CC(=O)Nc1nc2ccccc2[nH]1 | -2.83% (inactive)
60 | O=C(Nc1nc2ccccc2[nH]1)C1CC1 | -4.47% (inactive)
61 | O=C1CC(=O)N(c2ccccc2)c2ccccc21 | 8.88% (inactive)
62 | O=C1CCCCC(=O)N(c2ccccc2)c2ccccc21 | 4.12% (inactive)
63 | COC(=O)c1ccsc1NC(=O)CCS(=O)(=O)c1ccc(Cl)cc1 | -2.4% (inactive)
64 | CCCCNC(=O)CSc1nc2c(sc(=S)n2-c2cc(Cl)ccc2OC)c(=O)[nH]1 | 2.82% (inactive)
65 | CCOc1ccc(OCCC(=O)OCC(=O)Nc2ccc(N3CCOCC3)cc2)cc1 | 8.74% (inactive)
66 | C=CCNCc1ccccc1[N+](=O)[O-] | 15% (inactive)
67 | Cc1c(C#N)c2ncnc(-c3ccccc3)c2n1-c1ccccc1 | -23.1% (inactive)
68 | COc1cccc2c1-c1c(O)cccc1C2=O | 6.4% (inactive)
69 | COC(=O)c1cc(C#N)c(=O)[nH]c1C | 4.68% (inactive)
70 | O=C(CSc1ccc(F)cc1)N1CCC(c2nc3ccccc3s2)CC1 | 3.87% (inactive)
71 | O=C(CSc1c(Cl)cccc1Cl)N1CCC(c2nc3ccccc3s2)CC1 | 6.33% (inactive)
72 | CN1CCC(OC(=O)COc2ccccc2)CC1 | -3.85% (inactive)
73 | Cc1ccc2c(c1)N(C(=O)CCC(=O)N1CCOCC1)CCO2 | -0.82% (inactive)
74 | O=S(=O)(c1cccs1)n1cccn1 | 0.03% (inactive)
75 | O=S(=O)(Nc1ccccn1)c1cccs1 | -1.52% (inactive)

Row | SMILES | inhibition
76 | COc1ccccc1N(C)S(=O)(=O)c1ccc(C(=O)Nc2ccncc2)cc1 | 6.47% (inactive)
77 | Cc1nc2ccc(NC(=O)c3ccc(S(=O)(=O)N(C)C)cc3)cc2s1 | 3.86% (inactive)
78 | COc1ccc(N2CCN(S(=O)(=O)CCNC(=O)/C=C/c3ccccc3)CC2)cc1 | 7.56% (inactive)
79 | O=C(COC(=O)C1CC2CCCC(C1)C2=O)NNC(=O)c1ccccc1Br (configuration not stated) | -3.73% (inactive)
80 | O=C(COC(=O)C1CC2CCCC(C1)C2=O)NC(=O)c1ccccc1 (configuration not stated) | -2.77% (inactive)
81 | Cc1nn(CC(O)c2ccccc2)c(C)c1Br (configuration not stated) | -6.52% (inactive)
82 | CCCn1c(NC(=O)c2ccccc2)nc2ccccc21 | -7.04% (inactive)
83 | CCC(=O)Nc1nc2ccccc2n1CCN(C)C | -8.02% (inactive)
84 | O=C(Nc1nc2ccccc2n1Cc1ccc(Cl)cc1)c1ccco1 | 50.9% (inactive)
85 | CCn1c(NC(C)=O)nc2ccccc21 | 31.6% (inactive)
86 | O=C(CSCc1ccc(Cl)cc1)Nc1ccc(S(=O)(=O)N2CCCCCC2)cc1 | 1.03% (inactive)
87 | CC1CCCC(NC(=O)CSc2nncs2)C1C (configuration not stated) | -10.3% (inactive)
88 | CCC(=O)c1ccc(OCC(=O)Nc2nc(-c3cccnc3)cs2)cc1 | 24.3% (inactive)
89 | COC1=CC2[C@@H]3Cc4ccc(OC)c(O)c4[C@]2(CCN3C)CC1=O (some centres not stated) | 6.39% (inactive)
90 | CC(C)=CCC/C(C)=C/CNC(=O)CC1C[C@H](C(=O)N2CCCCC2)[C@@]2(C)c3[nH]c4ccccc4c3CCN2C1=O (some centres not stated) | -1.03% (inactive)
91 | Cc1cccc(NC(=O)C2Cc3ccccc3O/C2=N\O)c1 (configuration not stated) | 0.7% (inactive)
92 | CN(C)CCN[C@H]1CCC2C3CC=C4C[C@@H](O)CC[C@]4(C)C3CC[C@@]21C (some centres not stated) | 1.3% (inactive)
93 | CC(C)C(=O)N[C@H]1CCC2C3CC=C4C[C@@H](O)CC[C@]4(C)C3CC[C@@]21C (some centres not stated) | 4.73% (inactive)
94 | CCCCn1c(N)c(N(CC(C)C)C(=O)CCCc2nc3ccccc3c(=O)[nH]2)c(=O)[nH]c1=O | 0.43% (inactive)
95 | Cc1cc(NC(=O)CCC(=O)N(CC(=O)NC2CCCC2)c2ccc3c(c2)OCCO3)no1 | -6.7% (inactive)
96 | COc1ccc(-n2nc3c(c2NC(=O)CCCl)CSC3)cc1 | 5.23% (inactive)
97 | CCC(=O)Nc1c2c(nn1-c1ccc(OC)cc1)CSC2 | 1.36% (inactive)
